This is an account of results in ChEMBL document CHEMBL4513216, “Probing the Open Global Health Chemical Diversity Library for Multistage-Active Starting Points for Next-Generation Antimalarials” (ACS Infect Dis, 2020).

About 8,600 (12%) of roughly 69,000 compounds showed an effect of 50% or more. Only a selection was taken, and strong results are over-represented in it overall.

For this assay, the system named is Plasmodium berghei. Description: Screen against P. berghei liver stage (PbLuc), transformed with Luciferase, at 10uM. It counts as functional, HepG2. To be noted: tested at 10 uM.
`CN(C)[C@@H]1CO[C@H](CNC(=O)Nc2ccccc2)[C@H]1O`: the INHIBITION came out at 11.6%. As to `Nc1ncccc1C(=O)NCc1cccc(Br)c1`, the INHIBITION is recorded as 68.9%. Regarding `Cn1cc(CN2CCCC(CCCc3ccccn3)(C(N)=O)C2)cn1` (stereo unspecified), the INHIBITION is recorded as 20.8%. In the case of `CO[C@H]1CCN(S(=O)(=O)c2cccnc2)[C@@H]2CN(CC3CC3)C[C@H]12`, the INHIBITION is recorded as 52%. Turning to `O=C1N(Cc2ccc(F)c(F)c2)CCCC1(O)CNCc1cccnc1` (stereo unspecified), the INHIBITION was found to be 60.9%. On to `COc1cccc(CC(=O)N2CCc3nc(C(N)=O)sc3CC2)c1`, for which the INHIBITION is reported as -16.9%. Turning to `COc1cc(S(=O)(=O)N2C[C@@H](C)[C@@](C)(O)C2)c(C)cc1C`, the INHIBITION was determined as 54.5%.

As for `COc1ccc(Cl)cc1S(=O)(=O)N(C)CC(=O)Nc1ccon1`, the INHIBITION turned out to be -44.8%. As to `O=C(NCc1cncc2c1CCN(Cc1ccoc1)C2)C1CC1`, the INHIBITION was determined as 5.96%. `COc1cc(-n2ccnc2-c2ccc(C(=O)O)s2)ccc1NC(C)=O`: the INHIBITION is 17.5%. In the case of `Cc1noc(C)c1CN(Cc1cccnc1)C1CN2CCC1CC2` (stereo unspecified), the INHIBITION worked out at 10.3%. With `O=C(NCCn1cccn1)c1nnc2ccccc2n1`, the INHIBITION stood at 68.5%. As to `CCOC(=O)c1sc(NC(=O)C(C)C)c(C#N)c1C`, the INHIBITION is 38%. As for `CS(=O)(=O)N1CC[C@H]2OCC[C@@]2(C(=O)NCC2CC2)C1`, the INHIBITION is given as 42.1%. For the compound `COc1ccc(CC(=O)N2CCN(C)c3ncccc3C2)cc1`, the INHIBITION is given as 8.44%.

As for `CC(C)NC(=O)NCc1cc(-c2ccco2)n(CC(F)(F)F)n1`, the INHIBITION is given as 20.4%.

On to `CN(CC(=O)Nc1cc(CC2CCCCC2)n[nH]1)S(C)(=O)=O`, for which the INHIBITION is listed as -37%. Regarding `CS(=O)(=O)N1C[C@H]2CNC[C@@]2(C(=O)NCCCc2ccccc2)C1`, the INHIBITION is 73.5%. Regarding `Cc1cccc(-c2ccc(C(=O)N3CCN(C4CC4)CC3)c(=O)[nH]2)c1`, the INHIBITION worked out at 21.8%. Take `CC(C(=O)NC1CC1)n1nc(-c2cccs2)cc(N)c1=O` (stereo unspecified): the INHIBITION came to 23.9%. Consider `COc1cc(F)ccc1-c1cnc(N)cn1`, for which the INHIBITION stood at 61.5%. As for `O=C1COC2(COCCN(Cc3ccsc3)C2)CN1c1ccc(F)cc1` (stereo unspecified), the INHIBITION is 13.1%. With `CC(C)c1cc(C(=O)N2CCC3(CCc4ccccc4C(=O)N3)C2)on1` (stereo unspecified), the INHIBITION was determined as 22.45%. Regarding `CCCN1C(=O)[C@@H]2CC[C@H]1CN(S(=O)(=O)c1cccc(Cl)c1)C2`, the INHIBITION is given as -26.8%. As for `O=C(Cn1ccc2ccccc21)NC[C@@H]1CCCN2CCCC[C@H]12`, the INHIBITION is given as 23.5%. As to `Cc1nc(CCCNC(=O)[C@H]2CNC[C@@H](C(=O)N3CCCC3)C2)sc1C`, the INHIBITION was 6.72%. `COCCn1c2c(ccc1=O)CCN(C(=O)NC1CC1)CC2`: the INHIBITION is recorded as -3.26%. As for `Cc1nc(CN2CCCC2c2[nH]ncc2C(=O)N(C)C)cs1` (stereo unspecified), the INHIBITION is listed as 8.53%. As for `CCOCCCC(=O)NCc1cn2cc(Br)ccc2n1`, the INHIBITION is recorded as 11.1%.

As for `Cc1ccc(CN2CCc3c(CN(C)C)n[nH]c3C2)s1`, the INHIBITION stood at 13.7%. As to `COc1ccc2c(c1)C(=O)NC1(CC2)CCN(Cc2cccnc2)C1` (stereo unspecified), the INHIBITION was found to be 2.1%. For the compound `CCn1nc(C)c2nnn(CC(=O)Nc3ccccc3F)c(=O)c21`, the INHIBITION was 40.8%. Take `Cc1cc(C(=O)N2CCCC(c3nccn3C)C2)cc(S(N)(=O)=O)c1C` (stereo unspecified): the INHIBITION came out at -2.98%. Consider `COCCNC(=O)N1CCOCC1c1c(C)nn(C)c1C` (stereo unspecified), for which the INHIBITION was 51%.

For the compound `Cc1cc(C)nc(N(C)CCn2ccnc2C)n1`, the INHIBITION was -45.7%. As to `c1ccc2c(c1)CC(Cc1cc(N3CCCC3)cnn1)CO2` (stereo unspecified), the INHIBITION is given as 13%. `Cc1ccc(N2CCOCC3(CCCN(c4ncc(F)cn4)C3)C2)nn1` (stereo unspecified): the INHIBITION came out at 14.6%.

With `O=C(NCc1nnc2ccccn12)N1CCOC(c2ccsc2)C1` (stereo unspecified), the INHIBITION is 32%. `c1ccc(CN2CCC3(CC2)CC(Nc2nccs2)CO3)nc1` (stereo unspecified): the INHIBITION was determined as 53.2%. For the compound `CCOc1ccc(S(=O)(=O)NCc2cccnc2N(C)C)cc1`, the INHIBITION was 67.5%. `Cc1cn2c(=O)c(-c3ccnc(N4CCC[C@@H]4CO)n3)cnc2s1`: the INHIBITION turned out to be 4.08%. Turning to `Cn1c(N2CCOCC2)nc2cc(C(=O)N3CCC(O)(CO)C3)ccc21` (stereo unspecified), the INHIBITION is 44.7%. As to `Cc1cc(CN2CCC(CNS(=O)(=O)c3ccccc3F)CC2)c(C)o1`, the INHIBITION is 14.4%.

On to `O=C(Nc1ccc(CCN2CCC(O)CC2)cc1)C1CCCOC1` (stereo unspecified), for which the INHIBITION is 20.06%. Regarding `CNC(=O)[C@@]12CCC3(CCN(C(=O)C(C)C)CC3)[C@@H]1CN(S(C)(=O)=O)C2`, the INHIBITION is 26.3%. In the case of `CS(=O)(=O)N1CC[C@@H]2O[C@@H](COCC(=O)N3CCCC3)CC[C@@H]21`, the INHIBITION amounted to 1.9%. `C1CC(CN2CCOCC3(CCN(C4CCOCC4)C3)C2)CCO1` (stereo unspecified): the INHIBITION was determined as 40.9%.

For `C[C@@H]1CN(CC(C)(C)N2CCOCC2)C[C@@]1(O)C1CC1`, the INHIBITION is recorded as 54.5%. The figure for `Cc1cnn(C2CCCN(C(=O)CCc3ccncc3)C2)c1` (stereo unspecified) is 26.4%; for `CCn1cc(CN2CCC(CN3CCCCC3)CC2)cc1C#N` it is 6.88%. With `Cc1ncnc(N2CCCN(c3nc4ccccc4s3)CC2)c1C`, the INHIBITION worked out at 89.6%. The figure for `CCC(C)c1ccc(NC(=O)C2CCN(C(=O)COC)CC2)cc1` (stereo unspecified) is 16.6%. As for `O=C1COc2ccc(Cl)cc2CN1CC1CC1`, the INHIBITION is given as -8.66%.

As for `c1ccc(CO[C@@H]2CO[C@@]3(CCN(Cc4ccccn4)C3)C2)nc1`, the INHIBITION is given as 1.58%.

In the case of `Cc1ncsc1CN1C[C@@H]2COC[C@]2(C(=O)NCc2cccnc2)C1`, the INHIBITION is reported as 42.1%.

With `COCCN(C)C(C(=O)O)c1ccc(F)c(C)c1` (stereo unspecified), the INHIBITION is reported as 14%.

Regarding `CCOc1ccc(N2CCCN=C2NC(=O)c2ccccc2C)cc1`, the INHIBITION amounted to -11.5%.

For the compound `CN(C)S(=O)(=O)N1C[C@@H]2COC[C@]2(COc2ccccn2)C1`, the INHIBITION worked out at 11.5%. As to `O=C(Cn1nc(Br)nc1Br)N1CCCC1`, the INHIBITION is 27.4%. Take `O=C(C1CC=CC1)N1CC[C@@H](O)[C@H]1Cc1cccnc1`: the INHIBITION is 43%. In the case of `CC(Cn1cccn1)NCc1csc(-c2ncccn2)n1` (stereo unspecified), the INHIBITION is given as -29.1%. In the case of `CN1CCN([C@@H]2CCN(Cc3ccc4cc(F)ccc4n3)C[C@H]2O)CC1`, the INHIBITION came to -13.5%. The figure for `CC(C)NC(=O)CN(C)CC(=O)Nc1ccnn1C(C)C1CC1` (stereo unspecified) is -164%.

`Cc1nc(-c2ccccc2)sc1CSCCS(C)(=O)=O`: the INHIBITION was determined as 20.1%.

As to `CCN(Cc1ccccc1)C(=O)CN1CCCC(Cn2cncn2)C1` (stereo unspecified), the INHIBITION is 63.9%. The figure for `CC[C@H]1CN(C(=O)c2cnc(N3CCN(C)CC3)nc2C)CC[C@@]1(C)O` is 1.93%; for `CNCc1ccc([C@@H]2CN(C)C[C@H]2C(N)=O)cc1` it is 49.5%. With `Cc1nn2c(NC(=O)CSc3nccn3C)csc2nc1=O`, the INHIBITION is 50.8%. Turning to `COc1ccc(CN2C[C@@H](N(C)Cc3ccco3)[C@H]3OCCC[C@H]32)cc1`, the INHIBITION is recorded as 31.8%.

Take `COCCN1CCC2(CC1)CN(C(=O)c1ccco1)CCO2`: the INHIBITION was 51.9%. For `CCC(C)C(=O)NCc1c(C)nn(C)c1N1CCCN(C)CC1` (stereo unspecified), the INHIBITION is reported as -1.32%.

On to `Cn1nc(COCC2CC2)c2c1CN(CC1CC1)CC2`, for which the INHIBITION came to 21.6%.

In the case of `CCCN(CCn1c(=O)oc2ccccc21)CC1CC1`, the INHIBITION worked out at 56.3%. With `CC(C)(C)c1nc(CNc2cc3c(cc2Cl)NC(=O)CO3)no1`, the INHIBITION is listed as 5.91%. As for `Cc1nn(C)cc1-c1ccnc(N2CCSCC2)n1`, the INHIBITION is listed as 47.2%. The figure for `Cc1ncc2c(n1)C1(CCN(C(=O)C3CC3)CC1)OCC2` is 7.15%; for `CN1CCOC(C(=O)Nc2ccc3c(c2)nc(C2CC2)n3C)C1` (stereo unspecified) it is 60.8%; for `Cc1cc(CN(C)CCC(O)c2ccccc2)nn1C` (stereo unspecified) it is -3.3%.

As to `O=C(CCCc1ccccc1)N1CCC(Nc2cccnn2)CC1`, the INHIBITION is -6.44%. Consider `Cc1ccc(CNC(=O)c2cc(NC(=O)C3CC3)n(C)n2)o1`, for which the INHIBITION turned out to be -8.95%.

`Cc1noc(C)c1CNCC1CNc2ccnn2C1` (stereo unspecified): the INHIBITION stood at 39.3%. Turning to `Cc1cccc(C(=O)N2CCC(c3n[nH]c(C4CC4)n3)CC2)c1`, the INHIBITION is reported as 44.1%. As for `CCc1ccc(CN(C)Cc2nc(COc3ccccc3)no2)nc1`, the INHIBITION was 29.6%. Take `COCCC1COC2(CCN(C(=O)c3cccnc3)CC2)C1` (stereo unspecified): the INHIBITION was determined as 34.6%.

Consider `CCC(C)(CNC(=O)c1ccon1)NC(=O)c1ccon1` (stereo unspecified), for which the INHIBITION is given as -13.7%. For the compound `CN1CC(=O)N(c2cnn(C)c2)CC12CCN(C(=O)c1ccsc1)C2` (stereo unspecified), the INHIBITION came out at 51.7%. The figure for `CC(CN1CCOC1=O)NC(=O)c1cccc(C#N)c1` (stereo unspecified) is 42.1%. Turning to `CN1CC(C(=O)NCCc2ccc(F)c(Br)c2)CC1=O` (stereo unspecified), the INHIBITION worked out at -50.6%.

As to `CC(C)N(C)Cc1cncc2c1CCN(CC(=O)N(C)C)C2`, the INHIBITION is given as 12.2%. `CN(Cc1ccco1)C[C@H]1OC[C@@H]2CCN(Cc3ccsc3)C[C@@H]21`: the INHIBITION worked out at 62.4%. For `N#CC1CCCN(S(=O)(=O)c2ccc(C(=O)NCC(F)F)cc2)C1` (stereo unspecified), the INHIBITION is recorded as 49.2%.

In the case of `COc1ccc(-n2nnnc2C(C)(C)Nc2ccc(C)cc2C)cc1`, the INHIBITION came to 77.7%. In the case of `CN(CC(=O)N1CCCN(Cc2cscn2)CC1)c1cnccn1`, the INHIBITION is on record as 13.9%. `O=C1NCCN1C(CNS(=O)(=O)C1CC1)Cc1cccc(F)c1` (stereo unspecified): the INHIBITION was determined as 20.1%. For `CN(C)C(=O)COC[C@@H]1CC[C@H]2[C@H](CCN2c2ncccn2)O1`, the INHIBITION amounted to 0.542%. As to `CC(C)n1cnc2c1C(C(=O)N1CCOCC1)N(CC1CC1)CC2` (stereo unspecified), the INHIBITION was -49.1%. Take `Cc1cnn(CC2CN(Cc3nc4ccccc4c(=O)[nH]3)CCO2)c1` (stereo unspecified): the INHIBITION is 29.4%. Consider `Cc1nc(CN2CCc3nc(NC(C)C)nc(C)c3C2)cs1`, for which the INHIBITION is on record as 46.7%. For the compound `CCS(=O)(=O)N1CC(c2nc(-c3cccs3)no2)C1`, the INHIBITION stood at 9.41%. In the case of `CCc1ncc(CN(C)C2CCN(C(C)C)CC2)cn1`, the INHIBITION was found to be -27.1%. Take `NC(=O)NC(=O)CCSCc1coc(-c2ccc(F)cc2)n1`: the INHIBITION is reported as 67.8%. In the case of `CCCNC(=O)c1cc(C(C)C)nc(N2CCCC2)n1`, the INHIBITION is listed as 32.5%.

As for `Cc1ccsc1C1CCCCCN1Cc1cn(C)nc1C` (stereo unspecified), the INHIBITION is 49%. The figure for `O=C([C@H]1C[C@@H]2CCN(c3cccc(F)c3)C[C@H]2O1)N1CCCCO1` is 23.3%; for `CS(=O)(=O)c1cn[nH]c1C1CCCN(C(=O)CN2CCOCC2)C1` (stereo unspecified) it is 20.8%; for `O=C(Nc1cccnc1N1CCSCC1)c1cc2c(s1)CCCCC2` it is 19.8%.
